Data: PubChem BioAssay (NCI)
The panel holds about 83,000 compounds, 20% with a hit somewhere; the sample as a whole holds those more often.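 Interpretation: 100, growth as untreated; towards 0, rising growth inhibition; 0, no net growth; 0 to -100, cell death. Compounds scoring below 10 were considered active.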 Unmarked numbers belong to inactive results. The source made the active and inactive calls.

Experiments:
Assay in all cases: NCI-60 one-dose screen, 48 h (100 = growth as untreated, 0 = no growth, -100 = all killed)
Settings in all cases: 10 µM unless noted
EKVX NSCLC = tested on: EKVX NSCLC
SN12C renal = tested on: SN12C renal
UO-31 renal = tested on: UO-31 renal
TK-10 renal = tested on: TK-10 renal
ACHN renal = tested on: ACHN renal
CAKI-1 renal = tested on: CAKI-1 renal
A498 renal = tested on: A498 renal
CCRF-CEM leukemia = tested on: CCRF-CEM leukemia
MOLT-4 leukemia = tested on: MOLT-4 leukemia
SR leukemia = tested on: SR leukemia

Structure (SMILES) | growth (EKVX NSCLC) | growth (SN12C renal) | growth (UO-31 renal) | growth (TK-10 renal) | growth (ACHN renal) | growth (CAKI-1 renal) | growth (A498 renal) | growth (CCRF-CEM leukemia) | growth (MOLT-4 leukemia) | growth (SR leukemia)
O=C(Nc1ccc(C2=NCCCN2)cc1)Nc1ccc(C2=NCCCN2)cc1 | 64.1% | 94.8% | 90.1% | 109% | 87.7% | 79.3% | 77.4% | 73% | 71.6% | 69.8%
CCCc1nn(C)c2c(=O)[nH]c(-c3cc(S(=O)(=O)N4CCN(C)CC4)ccc3OCC)nc12 | 95.1% | 102% | 78.7% | 113% | 92.8% | 80.2% | 103% | 108% | 94.8% | –
COc1ccc(-c2c3c(nn2-c2ccc(N)cc2)CCc2cnoc2-3)cc1OC | 102% | 92.4% | 62.1% | 88.5% | 81.7% | 82.1% | 85.3% | 61.5% | 86.4% | –
O=C(Nc1ccc(Nc2ccncc2)cc1)c1ccc(Nc2ccnc3ccc([N+](=O)[O-])cc23)cc1[N+](=O)[O-] | 50% | 68% | 52.8% | 102% | 65.9% | 89.3% | 120% | 98.8% | 109% | –
CN(CCOc1ccc(CC2SC(=O)NC2=O)cc1)c1ccccn1 (stereo not drawn) | 101% | 88.2% | 72.1% | 103% | 84.9% | 96.3% | 110% | 108% | 119% | –
NC(N)=NN=c1c(=O)c2ccccc2c1=O | 118% | 16.3% | 64.8% | 110% | 78% | 104% | 78.1% | -27.9% (active) | -33.1% (active) | –
Cn1cc(-c2csc(-c3cn(C)c4ncccc34)n2)c2cc(Br)cnc21 | 84.4% | 89.4% | 100% | 115% | 95.5% | 85.3% | 79% | 80% | 85% | –
COc1ccc2c(c1)nc(N)c1c3cc(OC)c(OC)cc3cn21 | 73.1% | 56.4% | 49.8% | 48.9% | 46.4% | 28.5% | 35.9% | 47.1% | 76.4% | –
Cc1cc2cn3c4cccnc4[nH]c(=O)c3c2cc1C | 76.7% | 22.5% | 58.9% | 61.3% | 82.1% | 75.7% | 95.8% | 4.5% (active) | 18.4% | –
O=C1c2nsnc2C(=O)c2c(F)c(F)c(F)c(F)c21 | -13.9% (active) | -94.8% (active) | -86.9% (active) | -98.9% (active) | -97.3% (active) | -75.9% (active) | 10.1% | 6.36% (active) | -26.6% (active) | –
Cc1scc2c1N(C(=O)CN1CCN(C)CC1)c1ccccc1NC2=O | 107% | 101% | 85.9% | 105% | 102% | 99.5% | 122% | 108% | 96.5% | –
CC(C)c1nc(N(C)S(C)(=O)=O)nc(-c2ccc(F)cc2)c1/C=C/[C@@H](O)C[C@@H](O)CC(=O)O | 91.2% | 96.2% | 75% | 107% | 97.1% | 97.6% | 56.2% | 104% | 109% | –
CC[C@@H]1OC(=O)[C@H](C)[C@@H](O[C@H]2C[C@@](C)(OC)[C@@H](O)[C@H](C)O2)[C@H](C)[C@@H](O[C@@H]2O[C@H](C)C[C@H](N(C)C)[C@H]2O)[C@](C)(O)C[C@@H](C)[C@@H]2N[C@@H](COCCOC)O[C@H]([C@H]2C)[C@]1(C)O | 102% | 98.9% | 81.5% | 119% | 102% | 96.6% | 119% | 82.4% | 90.1% | –
S=C(Nc1ccc(C2=NCCN2)cc1)Nc1ccc(C2=NCCN2)cc1 | 91.9% | 98.9% | 83.4% | 100% | 99.2% | 93.9% | 101% | 104% | 93.6% | 90.4%
C[n+]1c2ccccc2c(NC2CCNCC2)c2[nH]c3ccccc3c21 | 10.3% | -17.5% (active) | 67.3% | 29.5% | 71.1% | 88.8% | 51.7% | -10.9% (active) | -12.8% (active) | -24.4% (active)
CO[C@H]1/C=C/O[C@@]2(C)Oc3c(C)c(O)c4c(O)c(c(/C=N/N5CCN(C)CC5)c(O)c4c3C2=O)NC(=O)/C(C)=C\C=C\C(C)[C@H](O)[C@@H](C)[C@@H](O)[C@@H](C)[C@@H](OC(C)=O)[C@@H]1C (stereo partly drawn) | 91.7% | 105% | 88% | 98.6% | 82.1% | 90.4% | 103% | 101% | 102% | 105%
CCOC(=O)C1=C(C)N2C(=NC3=C(CCC/C3=C\c3ccc(Cl)cc3)C2c2ccc(Cl)cc2)S1 (stereo not drawn) | 64.6% | 58.1% | 53.9% | 58.2% | 16.6% | 62.3% | 3.17% (active) | -17% (active) | -3.87% (active) | -8.47% (active)
O=C(O)C(=O)O | 103% | 106% | 100% | 93.3% | 91.9% | 99.2% | 92.9% | 102% | 138% | 136%
C=CCOc1ccc2c(c1)CC[C@@H]1[C@@H]2CC[C@@]2(C)[C@H]1CC[C@]2(C)O | 82% | 96.7% | 92.6% | 56.7% | 85.8% | 75.4% | 90.5% | 70.7% | 72.5% | 58%
[O-]/[N+](=C\C=C\c1ccccc1)c1ccccc1 | 100% | 106% | 97.4% | 144% | 108% | 103% | 96.9% | 88% | 85.1% | 73%
Cc1ccc(NC(=O)Nc2ccc(-c3cccnc3)cc2N2CCC(CO)CC2)cc1 | 55.5% | 41% | 81.2% | 16.5% | 81.2% | 42.2% | -36.2% (active) | 34.7% | 17.6% | 17.1%
Cc1cc(Cl)ccc1Nc1nc(C(F)(F)F)ccc1C(=O)NCC(=O)N/N=C/c1c(Cl)cccc1Cl | 48% | 78.3% | 65.9% | 76.8% | 57.7% | 0.101% (active) | 83.3% | 19.5% | 50.8% | 42.2%
NCCCc1nnc(CCC(=O)c2nc3ccccc3[nH]2)o1 | 117% | 92.3% | 91.8% | 102% | 97.1% | 103% | 97.4% | 90.9% | 98.2% | 84.5%
CCC(CCC(C)C1CCC2C3CC=C4CC(O)CCC4(C)C3CCC12C)C(C)C (stereo not drawn) (tested in a mixture with another compound) | 115% | 84.4% | 93.6% | 139% | 88% | 108% | 104% | 60% | 70.6% | 101%
C[N+]1(CCC[N+]2(C)C[C@@H]3[C@H](C2)[C@@H]2C=C[C@H]3C2)CCOCC1 (stereo partly drawn) | 118% | 101% | 73.9% | 113% | 90.9% | 101% | 103% | 110% | 108% | 110%
O=C1c2ccccc2C(=O)c2c1cccc2-n1nnc2ccccc21 | 112% | 106% | 76% | 121% | 103% | 105% | 88.4% | 80.9% | 96% | 104%
Cn1[nH]cc(/C=N/C(N)=O)c1=O | 123% | 108% | 106% | 109% | 109% | 109% | 104% | 94.8% | 105% | 103%
O=C(CSCC(=O)N/N=C/c1ccccc1O)N/N=C\c1ccccc1O | 44.8% | 29% | 7.47% (active) | 24.4% | 11.9% | 11.4% | 99.1% | 3.39% (active) | -4.94% (active) | 3.96% (active)
